Among the test systems are SR leukemia; RPMI-8226 leukemia; OVCAR-8 ovarian; OVCAR-5 ovarian; OVCAR-4 ovarian; SK-OV-3 ovarian; IGROV1 ovarian; OVCAR-3 ovarian; HS 578T breast; NCI/ADR-RES ovarian.
Assay in all cases: NCI-60 one-dose screen, 48 h (100 = growth as untreated, 0 = no growth, -100 = all killed)
What all share (conditions): 10 µM unless noted

The panel holds about 83,000 compounds, 20% with a hit somewhere; the sample as a whole holds those more often.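 A percent growth of 40 corresponds to 60% growth inhibition; 0 means no net growth; -100 means all cells died. Active threshold: below 10.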 Values without a mark were called inactive. Active and inactive are the calls of the source.

Consider `COc1cc(C2NC(c3cc(OC)c(OC)c(OC)c3)C(C#N)(C#N)C2(C#N)C#N)cc(OC)c1OC` (stereo not given), for which the growth in the test on SR leukemia was 118%; with RPMI-8226 leukemia, 102%; in the test with OVCAR-8 ovarian, 106%; in the test with OVCAR-5 ovarian it was 96.4%; with OVCAR-4 ovarian, 100%; in the test on SK-OV-3 ovarian, 102%. For the same compound, the growth in the test with IGROV1 ovarian is 106%; in the test on OVCAR-3 ovarian it was 110%; with HS 578T breast, 89.2%; in the test with NCI/ADR-RES ovarian it was 97.8%.

On to `Cc1ccc(C(c2c(O)c3cc(Br)ccc3[nH]c2=O)c2c(O)c3cc(Br)ccc3[nH]c2=O)cc1`, for which the growth in the test on SR leukemia is 97.3%; in the test with RPMI-8226 leukemia it was 73.2%; with OVCAR-8 ovarian, 96%; with OVCAR-5 ovarian, 104%; with OVCAR-4 ovarian, 81.7%; in the test with SK-OV-3 ovarian, 86.1%. In addition, the growth was 89.6% in the test on IGROV1 ovarian, 86.7% in the test with OVCAR-3 ovarian, 82.4% in the test with HS 578T breast and 101% with NCI/ADR-RES ovarian.

For the compound `COc1ccccc1/C=C1\Oc2cc(OCCCN3CCCC3)ccc2C1=O`, the growth in the test on SR leukemia was 46.9%; with RPMI-8226 leukemia, 107%; in the test with OVCAR-8 ovarian, 93.7%; with OVCAR-5 ovarian it was 84.2%; with OVCAR-4 ovarian, 89%; in the test with SK-OV-3 ovarian, 108%. Also, the growth with IGROV1 ovarian was 92.3%; in the test with OVCAR-3 ovarian, 94.8%; in the test on HS 578T breast, 83.7%; with NCI/ADR-RES ovarian, 84.6%.

In the case of `CCN1C(=O)N(CC)C2C1NN=c1s/c(=C3\C(=O)Nc4ccccc43)c(=O)n12` (stereo not given), the growth is 18.4% in the test with SR leukemia; 36.9% in the test on RPMI-8226 leukemia; 31.6% with OVCAR-8 ovarian; 50.6% in the test with OVCAR-5 ovarian; 51.1% with OVCAR-4 ovarian; 18.4% with SK-OV-3 ovarian. Besides, the growth with IGROV1 ovarian was 35.2%; in the test with OVCAR-3 ovarian, -12.8% (active); with HS 578T breast, 13.2%; in the test with NCI/ADR-RES ovarian, 42%.

Consider `Cc1ccc(C2CC(c3cccc(Nc4ccncc4)c3)=NN2c2ccccc2)cc1` (stereo not given), for which the growth in the test on SR leukemia was -13.3% (active); in the test with RPMI-8226 leukemia, -48.7% (active); in the test on OVCAR-8 ovarian, -50.7% (active); with OVCAR-5 ovarian, -93.4% (active); in the test with OVCAR-4 ovarian it was -86.5% (active); with SK-OV-3 ovarian it was -31.4% (active). Also, the growth is -92.7% (active) with IGROV1 ovarian, -89.2% (active) in the test with OVCAR-3 ovarian, -57.5% (active) in the test with HS 578T breast and -72.8% (active) in the test with NCI/ADR-RES ovarian.

In the case of `S=c1[nH]cccc1-c1nnc2n1Nc1nc3ccc(Cl)cc3cc1CS2`, the growth is 85.6% with SR leukemia; 98.1% in the test with RPMI-8226 leukemia; 102% with OVCAR-8 ovarian; 95.3% in the test on OVCAR-5 ovarian; 101% with OVCAR-4 ovarian; 94.3% in the test with SK-OV-3 ovarian. For the same compound, the growth was 90.1% with IGROV1 ovarian, 105% with OVCAR-3 ovarian, 89.3% in the test with HS 578T breast and 99.3% with NCI/ADR-RES ovarian.

As for `COc1ccc(/C(C)=N/NC(=O)CSc2nc3ccccc3c(=O)n2Cc2ccc(S(N)(=O)=O)cc2)c(OC)c1`, the growth in the test with SR leukemia was 95.6%; with RPMI-8226 leukemia it was 116%; with OVCAR-8 ovarian, 100%; with OVCAR-5 ovarian, 99%; in the test on OVCAR-4 ovarian, 101%; with SK-OV-3 ovarian, 114%. Also, the growth is 104% in the test on IGROV1 ovarian, 111% in the test on OVCAR-3 ovarian, 102% in the test with HS 578T breast and 100% with NCI/ADR-RES ovarian.

For the compound `C=C1C(=O)O[C@H]2[C@H]1CC/C(COC(=O)/C=C/c1c[nH]c3ccccc13)=C\CC[C@@]1(C)O[C@@H]21`, the growth in the test on SR leukemia is -19.7% (active); in the test on RPMI-8226 leukemia, -34.3% (active); with OVCAR-8 ovarian, -34.4% (active); in the test with OVCAR-5 ovarian it was -42.1% (active); in the test with OVCAR-4 ovarian, -91.9% (active); in the test with SK-OV-3 ovarian, 50.8%. For the same compound, the growth in the test with IGROV1 ovarian is -69.7% (active); with OVCAR-3 ovarian it was -91.5% (active); in the test with HS 578T breast, -6.76% (active); in the test with NCI/ADR-RES ovarian it was -26.9% (active).

Take `COc1cc2c(cc1[N+](=O)[O-])-c1ccc([N+](=O)[O-])cc1/C2=N/NC(N)=S`: the growth with SR leukemia was 42.6%; with RPMI-8226 leukemia, 66.1%; in the test on OVCAR-8 ovarian, 51.9%; with OVCAR-5 ovarian it was 98.9%; in the test with OVCAR-4 ovarian, 57.6%; in the test with SK-OV-3 ovarian, 96.5%. Besides, the growth was 47.9% in the test with IGROV1 ovarian, 73.7% with OVCAR-3 ovarian, 77.3% in the test on HS 578T breast and 69.6% in the test on NCI/ADR-RES ovarian.

`CC(=O)OCCCCCNc1ccccc1`: the growth is 88.4% in the test with SR leukemia; 111% in the test on RPMI-8226 leukemia; 108% in the test with OVCAR-8 ovarian; 97.5% with OVCAR-5 ovarian; 92.8% in the test with OVCAR-4 ovarian; 109% in the test on SK-OV-3 ovarian. For the same compound, the growth with IGROV1 ovarian was 118%; in the test on OVCAR-3 ovarian it was 105%; with HS 578T breast, 107%; in the test with NCI/ADR-RES ovarian it was 102%.

With `CCc1c(Nc2ccc(C)cc2)nc(N)[nH]c1=O`, the growth with SR leukemia is 87.9%; in the test on RPMI-8226 leukemia, 103%; with OVCAR-8 ovarian it was 102%; in the test with OVCAR-5 ovarian, 101%; in the test with OVCAR-4 ovarian, 108%; with SK-OV-3 ovarian it was 114%. Also, the growth with IGROV1 ovarian was 102%; in the test with OVCAR-3 ovarian it was 119%; in the test on HS 578T breast, 111%; with NCI/ADR-RES ovarian it was 106%.

Consider `C=C(C)[C@@H]1CC[C@]2(C(=O)NCCCN(CCC#N)CCC#N)CC[C@]3(C)[C@H](CC[C@@H]4[C@@]5(C)CCC(=O)C(C)(C)[C@@H]5CC[C@]43C)[C@@H]12`, for which the growth in the test on SR leukemia was 108%; in the test on RPMI-8226 leukemia, 101%; in the test on OVCAR-8 ovarian it was 97.9%; in the test on OVCAR-5 ovarian, 103%; with OVCAR-4 ovarian, 92.6%; in the test on SK-OV-3 ovarian it was 93%. Moreover, the growth in the test with IGROV1 ovarian was 102%; with OVCAR-3 ovarian it was 107%; in the test with HS 578T breast, 96.3%; in the test on NCI/ADR-RES ovarian it was 103%.

`CCCc1cc2c(cc1Br)OCO2`: the growth in the test with SR leukemia is 111%; in the test with RPMI-8226 leukemia, 113%; in the test on OVCAR-8 ovarian it was 96.1%; in the test on OVCAR-5 ovarian, 96.5%; in the test on OVCAR-4 ovarian it was 114%; in the test on SK-OV-3 ovarian it was 103%. Moreover, the growth is 111% with IGROV1 ovarian, 113% with OVCAR-3 ovarian, 99.8% in the test on HS 578T breast and 98.5% in the test with NCI/ADR-RES ovarian.

Turning to `Cn1c(COC(=O)NCCn2ccnc2)nc2c(N3CCOCC3)nc(-c3ccccc3)nc21`, the growth with SR leukemia is 1.63% (active); in the test on RPMI-8226 leukemia, -29.4% (active); in the test on OVCAR-8 ovarian, -12.9% (active); with OVCAR-5 ovarian, -91% (active); in the test on OVCAR-4 ovarian, -87.8% (active); with SK-OV-3 ovarian it was 50.2%. The growth in the test with IGROV1 ovarian is -96% (active); with OVCAR-3 ovarian it was -89.7% (active); with HS 578T breast, -33% (active); in the test with NCI/ADR-RES ovarian, -1.95% (active).

On to `CC1(C)[C@H](O)CC[C@]2(C)[C@@H]1CC[C@@]13C[C@@H](CC[C@H]12)[C@@](O)(CO)C3`, for which the growth with SR leukemia was 103%; with RPMI-8226 leukemia, 108%; in the test on OVCAR-8 ovarian it was 110%; in the test on OVCAR-5 ovarian it was 106%; with OVCAR-4 ovarian, 117%; with SK-OV-3 ovarian, 109%. The growth was 113% in the test with IGROV1 ovarian, 112% with OVCAR-3 ovarian, 97.9% with HS 578T breast and 106% in the test on NCI/ADR-RES ovarian.

`COc1ccc(NC(=O)c2sc3nc(C)c(C(=O)c4ccc(OC)cc4)cc3c2N)cc1`: the growth in the test on SR leukemia was 7.62% (active); with RPMI-8226 leukemia it was 41.3%; in the test on OVCAR-8 ovarian, 62.1%; in the test on OVCAR-5 ovarian it was 72.6%; in the test with OVCAR-4 ovarian, 61.7%; in the test on SK-OV-3 ovarian it was 42.7%. Further, the growth was 50.2% in the test on IGROV1 ovarian, 25% in the test with OVCAR-3 ovarian, 40.4% in the test with HS 578T breast and 48.9% in the test on NCI/ADR-RES ovarian.

For `O=CNc1cc(Cl)cc(Cl)c1`, the growth with SR leukemia was 90.3%; in the test on RPMI-8226 leukemia, 99.1%; in the test on OVCAR-8 ovarian it was 99.8%; in the test on OVCAR-5 ovarian, 97.5%; with OVCAR-4 ovarian, 113%; in the test on SK-OV-3 ovarian, 115%. Also, the growth in the test with IGROV1 ovarian is 103%; in the test on OVCAR-3 ovarian it was 123%; in the test on HS 578T breast, 111%; in the test on NCI/ADR-RES ovarian, 108%.

Consider `NNC(=O)/C(=C\c1ccc([N+](=O)[O-])cc1)CC(=O)c1ccc(Cl)c(Cl)c1`, for which the growth in the test with SR leukemia is 86.7%; with RPMI-8226 leukemia it was 91.7%; in the test on OVCAR-8 ovarian, 90.9%; in the test with OVCAR-5 ovarian, 87.8%; in the test with OVCAR-4 ovarian, 80%; with SK-OV-3 ovarian, 99.9%. The growth with IGROV1 ovarian is 70%; in the test with OVCAR-3 ovarian it was 97.2%; with HS 578T breast, 88.4%; in the test on NCI/ADR-RES ovarian, 84.9%.

For the compound `Cc1cc(Nc2cccc(C(F)(F)F)c2)n2c(nc3ccccc32)c1C#N`, the growth is 31.6% in the test with SR leukemia; 22.8% with RPMI-8226 leukemia; 43% with OVCAR-8 ovarian; 78% with OVCAR-5 ovarian; 34.6% in the test on OVCAR-4 ovarian; 46.4% with SK-OV-3 ovarian. Further, the growth in the test on IGROV1 ovarian is 57.6%; in the test on OVCAR-3 ovarian, 39.4%; with HS 578T breast, 68.5%; with NCI/ADR-RES ovarian, 47.9%.

In the case of `C=CCn1c(SCC(=O)Nc2ccc(C(=O)/C=C/c3cc(OC)c(OC)c(OC)c3)cc2)nnc1-c1cc(OC)c(OC)c(OC)c1`, the growth is -5.4% (active) in the test with SR leukemia; -32.3% (active) with RPMI-8226 leukemia; 28.4% in the test with OVCAR-8 ovarian; 95% in the test with OVCAR-5 ovarian; 55.2% in the test on OVCAR-4 ovarian; 76.5% with SK-OV-3 ovarian. Also, the growth is 22.2% in the test on IGROV1 ovarian, -21% (active) in the test on OVCAR-3 ovarian, 69% with HS 578T breast and 73% in the test on NCI/ADR-RES ovarian.
